Experimental findings from PubChem BioAssay AID504444 (National Center for Advancing Translational Sciences (NCATS), 2011) are described below.

Screen size: about 360,000 compounds; about 7,500 (2.1%) were called active. Inconclusive results (about 20%) are left out. This is one part of a sample in which actives are shown more often than they occur. Unmarked numbers belong to inactive results. Calls come from the whole dose curve; as a rule, active = well fitted inhibition curve with a large enough effect; inconclusive = small, poorly fitted or top-dose-only effect, or effect the other way; inactive = flat fitted curve, though single readings scatter.
% is set by controls: 0 for no effect and ±100 for the full control effect; potency is the fitted concentration of half-maximal effect.

The nature of this assay: Nrf2 qHTS screen for inhibitors. Note: nearly all actives have a fitted effect of over 60% in size. The note with it: A549 ARE-Fluc reporter, luciferase luminescence, 18-24 h; series mostly up to 46 µM; activity change, negative = inhibition: at the top concentration. The source says: NIH Molecular Libraries Probe Production Network [MLPCN]
NIH Chemical Genomics Center [NCGC]
Assay Provider: Shyam Biswal, Johns Hopkins University
Nrf2 is a transcription factor that maintains cellular redox homoestasis and protects cells from xenobiotics. Nrf2 binds to the antioxidant response element (ARE) to induce gene expression of a broad spectrum of genes that encode for antioxidants. […] Finding a small molecule that act as an inhibitor of Nrf2 function would represent a novel therapeutic target that could lead to improvement in survival of patients undergoing chemo- and/or radio- therapy.
This is the Nrf2 activity measured in the luminescent read.
1. Shibata, T., et al., Genetic Alteration of Keap1 Confers Constitutive Nrf2 Activation and Resistance to Chemotherapy in Gallbladder Cancer. Gastroenterology, 2008.
2. Sjoblom, T., et al., The consensus coding sequences of human breast and colorectal cancers. Science, 2006. 314(5797): p. 268-74.
NCGC Assay Protocol Summary:
A concentration-response assay was performed with A549 ARE_Fluc cells which are suspended in 5% FBS OPTI-MEM. Five uL were dispensed into 1536-well white TC-treated plate using the Kalypsys dispenser to achieve a density of 5000 cells/well in all columns except column 1. The plate is incubated at 37deg C at 5% CO2 for 2 hours before 23 nL of compounds are added with the Kalypsys pin tool equipped with a 1,536-pin array containing 10-nL slotted pins (FP1S10, 0.457-mm diameter, 50.8 mm long; V&P Scientific). The control compounds Budesonide and Staurosporine are both added at a concentration of 2mM and Budesonide is also added as a 1:10 titration, starting at 200uM, to achieve dose-response. After an 18-24 hour incubation at 37deg C at 5% CO2, 5ul of medium is added to column 1. Afterwards 1ul of 5x of CellTiter-Fluor (Promega) is added to every well. The plate is then incubated at 37deg C at 5% CO2 for 30 minutes before they are read on the ViewLux (Perkin Elmer) for a fluorescent read Ex=405(10)/Em=525(10) for a 3 second exposure, 2x binning, and high gain. Then 3 uL of 3x BugLite is dispensed into all wells and the plate is incubated at ambient room temperature for 15 minutes. Afterwards another ViewLux read is performed using the clear filter to get a luminescent read with the settings of 40 second exposure, 2x binning, and high gain. Cytotoxicity is assessed through the first fluorescent read and then biochemical activity against Nrf2 is measured in the luminescent read.
For `CC(=O)N1CCCc2cc(S(=O)(=O)N3CCCC(C(=O)N4CCN(c5cccc(Cl)c5)CC4)C3)ccc21` (centres undefined), the Potency was 7.31 µM (active). On to `Cc1cccc(CSc2nc3ccncc3n2Cc2ccc(C(=O)O)cc2)c1`, for which the “activity change, negative = inhibition” value was 6.25%.

Take `CCCCNc1nc2c(c(=O)n(C)c(=O)n2C)n1Cc1cccc(OC)c1`: the Potency was 5.8 µM (active). On to `Cc1cccc(C(=O)N2c3nc(-c4ccco4)nn3C3(CCCCC3)[C@@H]3CCCC[C@@H]32)c1`, for which the “activity change, negative = inhibition” value was -10.5%. Still for that read-out and setting: the same measure for `CCCCCc1ccc(-c2cn(Cc3ccc4ccccc4c3)nn2)cc1`: 8.41%; for `Cc1ccc(NC(=O)COC(=O)C2CC2)cc1S(=O)(=O)N1CCOCC1`: 8.96%; for `COc1ccc(-c2nc3ccccc3s2)cc1NC(=O)COc1ccccc1C`: 24.6%. On to `CC(C)N(C(=O)[C@H]1C[C@H](CC(=O)NCCC2=CCCCC2)C(=O)N2CCc3c([nH]c4cc(CCC(=O)N(C)C)ccc34)[C@]12C)C(C)C`, for which the “activity change, negative = inhibition” value is 5.78%.

Consider `CN(C(=O)CSc1nncc2ccccc12)C1CCCCC1`, for which the “activity change, negative = inhibition” value was 12.5%. On the same count and under the same terms, the same measure for `COc1ccc(Cn2c(C(=O)O)c(CNCc3cccc(OC)c3)c3ccc(C)cc32)cc1`: -21.6%. For `COc1ccc(NS(=O)(=O)c2ccc(O)c(C(=O)OCC(=O)NC3CCCCC3)c2)cc1`, the “activity change, negative = inhibition” value was 11.7%. On the same count and under the same terms, as for `CCOc1ccc(NC(=O)CSc2nnc3c(n2)[nH]c2ccc(S(=O)(=O)N4CCOCC4)cc23)cc1`, the figure is -7.26%. Same read-out and setting: the same measure for `Cc1cc(C(=O)OCC(=O)Nc2nnc(C(C)C)s2)c2ccccc2n1`: -6.29%; for `COc1ccc(CCNC(=O)c2ccc(-n3c(C)cc4c3CCCC4)cc2)cc1OC`: 6.59%. In the case of `Fc1ccc2[nH]c3c(N4CCN(Cc5ccc6c(c5)OCO6)CC4)ncnc3c2c1`, the Potency is 10.3 µM (active). For `CN(C)S(=O)(=O)c1ccc(NC(=O)N2CCOCC2)cc1`, the “activity change, negative = inhibition” value was 12.1%. As for `COc1cccc(NS(=O)(=O)c2ccc(-c3coc(C)n3)cc2)c1`, the “activity change, negative = inhibition” value was -27.9%.

Regarding `CCn1c2ccccc2c2nnc(N3CCN(c4cc(C)ccc4C)CC3)nc21`, the Potency was 20.6 µM (active).

For `Cc1ccc(N2CC(C(=O)Nc3ccc(S(=O)(=O)N4CCCC4)cc3)CC2=O)cc1C` (centres undefined), the “activity change, negative = inhibition” value is -26.7%. Turning to `Cc1cc(N2CCCC2)ccc1NC(=O)COc1ccc(Cl)cc1`, the “activity change, negative = inhibition” value was -11.4%. On to `Oc1ccc(-c2nc3ccccc3nc2-c2ccc(O)cc2O)c(O)c1`, for which the “activity change, negative = inhibition” value is 2.55%. Still for that read-out and setting: as for `COc1cc(O)c2c(=O)c3c(O)c(O)ccc3oc2c1OC`, the figure is 12.7%; as for `COc1ccc(N=C2C=CC(=O)O2)cc1`, 2.45%; as for `Cc1nc2ccccc2c(C)c1C(=O)c1ccc(F)cc1`, 10%. Regarding `COc1ccc(CNC(=O)CCc2c(C)nn(-c3ccc(N4CCCC4)nn3)c2C)cc1`, the “activity change, negative = inhibition” value is 11.6%. On the same count and under the same terms, the same measure for `CN1CCOC1c1ccc(C2OCCN2C)cc1` (centres undefined): 0.88%. Still for that read-out and setting: as for `O=[N+]([O-])c1ccc(N=NNc2ccc([N+](=O)[O-])cc2)cc1`, the figure is 4.41%; as for `Cn1c(=O)c(C(=O)O)nn(-c2ccccc2)c1=O`, 7.58% [at 9.27 µM]. For `Cc1ccccc1NC(=O)Cn1c(=O)n(CC2CCC(C(=O)NCCc3ccccc3)CC2)c(=O)c2ccccc21` (centres undefined), the “activity change, negative = inhibition” value is 5.11%. On the same count and under the same terms, as for `COc1ccccc1C(=O)Nc1c(C(=O)Nc2ccc(C)cc2)oc2ccccc12`, the figure is 11.1%. For the compound `Cc1cccc(-n2c(SCC(N)=O)nc3c(oc4ccccc43)c2=O)c1`, the “activity change, negative = inhibition” value was 1.69%. On the same count and under the same terms, the same measure for `COc1ccc(CNc2nc(-c3ccc(Cl)cc3)cc(C(F)(F)F)n2)cc1`: 0.506% [at 9.27 µM]. Take `Cc1nn(-c2ccccc2)c(C)c1NC(=O)COc1ccc(Cl)cc1Cl`: the Potency is 16.4 µM (active). With `Cc1ccc2nc(/C(C#N)=C\c3ccc(OC(=O)c4cccs4)cc3)[nH]c2c1`, the Potency was 4.61 µM (active).

In the case of `COc1ccc(CC(=O)N/N=C(\C)c2ccccn2)cc1`, the Potency is 14.6 µM (active). In the case of `COc1cc(OC)c(NC(=O)Cc2ccc(-n3c(C)nc4cccnc43)cc2)cc1Cl`, the “activity change, negative = inhibition” value was -17.2%.

As for `O=C(Nc1ccccc1)Oc1cccc2cccnc12`, the “activity change, negative = inhibition” value was 5.41%. As to `CC(NC(=O)c1ccccc1)C(=O)OCC(=O)Nc1cccc(S(=O)(=O)N2CCCC2)c1` (centres undefined), the “activity change, negative = inhibition” value was -4.58%. Same read-out and setting: the same measure for `Cc1ccc(Cn2c(C)c3cnn(CC(=O)NCCN4CCOCC4)c(=O)c3c2C)cc1`: -21.8%. As for `Cc1cccc(C(CC(=O)NCC2(c3ccccc3)CCCC2)c2ccccc2)c1O` (centres undefined), the Potency was 14.6 µM (active). For the compound `CCOc1cc(/C=C(/C#N)c2ccc(Cl)cc2)cc(Cl)c1OCC(=O)O`, the Potency was 8.2 µM (active). For the compound `O=C(c1ccc2c(c1)OCCO2)C1CCN(S(=O)(=O)c2cccc(F)c2)CC1`, the Potency was 14.6 µM (active). As to `O=C1NC[C@@H](c2ccccc2)OC(=O)[C@H](Cc2ccc(F)cc2)CC/C=C/C[C@H]1CC(=O)N(CCO)Cc1ccccc1`, the “activity change, negative = inhibition” value was -7.42%. On to `CC(=O)Nc1ccc(C(=O)CSc2nc3ccc(C)cc3[nH]2)cc1`, for which the “activity change, negative = inhibition” value is 26.7%. Still for that read-out and setting: as for `CCOc1ccc(NC(=O)c2c(NC(=O)Cc3ccccc3)sc3c2CCCCC3)cc1`, the figure is -17.2%; as for `Cc1ccc2[nH]cc(CCNC(=O)C3CCCCC3)c2c1`, -15.9%. Same read-out and setting: as for `CCOC(=O)c1ccc(NC(=O)c2ncn(-c3ccccc3)n2)cc1`, the figure is 3.01%; as for `Cc1ccc(CNC(=O)C2CCCN(S(C)(=O)=O)C2)cc1` (centres undefined), 1.71%. In the case of `CN1CCN(S(=O)(=O)c2ccc(N3CCN(c4ccccc4O)CC3)c([N+](=O)[O-])c2)CC1`, the Potency was 14.6 µM (active).
